The record followed here is PubChem BioAssay (NCI).

Among the test systems are SR leukemia; RPMI-8226 leukemia; OVCAR-8 ovarian; OVCAR-5 ovarian; OVCAR-4 ovarian; SK-OV-3 ovarian; IGROV1 ovarian; OVCAR-3 ovarian; HS 578T breast; NCI/ADR-RES ovarian; T-47D breast; BT-549 breast; MDA-MB-435 melanoma; SW-620 colon; MCF7 breast; HCT-116 colon; HCC-2998 colon; KM12 colon; MDA-MB-468 breast.
What all share (experiment): NCI-60 one-dose screen, 48 h (100 = growth as untreated, 0 = no growth, -100 = all killed)
Common to all, as to conditions: 10 µM unless noted

The panel holds about 83,000 compounds, 20% with a hit somewhere; the sample as a whole holds those more often.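 A percent growth of 40 corresponds to 60% growth inhibition; 0 means no net growth; -100 means all cells died. Active threshold: below 10.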 Unmarked numbers belong to inactive results. Activity calls are given as the source filed them.

On to `C=CC(=O)Nc1ccc(C(=O)/C=C/c2ccc(N(C)C)cc2)c(O)c1`, for which the growth in the experiment on SR leukemia is 2.78% (active); in the experiment with RPMI-8226 leukemia, 6.01% (active); in the experiment on OVCAR-8 ovarian, -8.4% (active); with OVCAR-5 ovarian, 7.71% (active); in the experiment on OVCAR-4 ovarian, 39%; in the experiment with SK-OV-3 ovarian, 11.7%. The growth is 15.8% in the experiment on IGROV1 ovarian; -18.3% (active) in the experiment on OVCAR-3 ovarian; 21.7% with HS 578T breast; 15.3% with NCI/ADR-RES ovarian; 9.74% (active) in the experiment on T-47D breast; -45.7% (active) with BT-549 breast. For the same molecule, the growth in the experiment on MDA-MB-435 melanoma is -3.66% (active); in the experiment with SW-620 colon, 1.21% (active); in the experiment with MCF7 breast, 10.7%; with HCT-116 colon, -52.6% (active); with HCC-2998 colon it was -53.2% (active); in the experiment on KM12 colon, -64.4% (active). The growth in the experiment with MDA-MB-468 breast was -19.8% (active).
For `O=C(Nc1ccc(Br)cc1)Nc1ccc(-c2ccc3c(c2)NC(=O)/C3=C\c2ccc[nH]2)cc1`, the growth was 18.4% with SR leukemia; 32.2% with RPMI-8226 leukemia; 35.4% in the experiment on OVCAR-8 ovarian; 55.3% in the experiment on OVCAR-5 ovarian; 33.9% with OVCAR-4 ovarian; 77.1% with SK-OV-3 ovarian. The growth is 46.9% in the experiment with IGROV1 ovarian; 12.3% in the experiment on OVCAR-3 ovarian; 56% with HS 578T breast; 25.7% in the experiment with NCI/ADR-RES ovarian; 12.1% in the experiment with T-47D breast; 17.2% in the experiment on BT-549 breast. Moreover, the growth is 39.7% with MDA-MB-435 melanoma; 21% in the experiment with SW-620 colon; 8.33% (active) with MCF7 breast; 35% in the experiment on HCT-116 colon; 38.8% with HCC-2998 colon; -22.6% (active) in the experiment with KM12 colon. Moreover, the growth in the experiment with MDA-MB-468 breast is -5% (active).
Turning to `Cn1cc(-c2cc3nc(-c4cn(C)c5ncccc45)cc(N)n3n2)c2cc(F)ccc21`, the growth in the experiment on SR leukemia is -31.3% (active); in the experiment on RPMI-8226 leukemia, 38.1%; in the experiment on OVCAR-8 ovarian it was 11.5%; in the experiment on OVCAR-5 ovarian, 47.9%; in the experiment with OVCAR-4 ovarian, 20.2%; with SK-OV-3 ovarian, 24.4%. For the same molecule, the growth in the experiment with IGROV1 ovarian is 31.9%; with OVCAR-3 ovarian it was 43.9%; in the experiment with HS 578T breast, 47.2%; in the experiment on NCI/ADR-RES ovarian it was 28.3%; in the experiment with T-47D breast, 37.8%; in the experiment on BT-549 breast, 35.4%. Moreover, the growth with MDA-MB-435 melanoma is 83.1%; in the experiment with SW-620 colon it was 61%; in the experiment with MCF7 breast, 68.2%; with HCT-116 colon, 10.2%; in the experiment on HCC-2998 colon it was 39.8%; in the experiment on KM12 colon, 61.8%. The growth with MDA-MB-468 breast is 7.65% (active).
For `COc1ccc2[nH]c(O)c(N=NC(=O)c3ccc4nc(-c5ccc(Cl)cc5)[nH]c4c3)c2c1`, the growth in the experiment with SR leukemia is 34.2%; with RPMI-8226 leukemia, 103%; in the experiment with OVCAR-8 ovarian it was 48.4%; with OVCAR-5 ovarian it was 72.1%; with OVCAR-4 ovarian, 48.9%; with SK-OV-3 ovarian, 90.8%. Further, the growth with IGROV1 ovarian is 78.1%; in the experiment with OVCAR-3 ovarian it was 71.8%; with HS 578T breast, 37.7%; with NCI/ADR-RES ovarian, 116%; with T-47D breast, 13.5%; in the experiment with BT-549 breast, 34.5%. Besides, the growth was 81.2% with MDA-MB-435 melanoma; 82.6% in the experiment on SW-620 colon; 24.5% with MCF7 breast; 51.4% in the experiment on HCT-116 colon; 64.6% with HCC-2998 colon; 78.6% in the experiment with KM12 colon. Also, the growth with MDA-MB-468 breast was -48.3% (active).
Turning to `COc1c(B(O)O)cccc1-c1nc2ccc3cn[nH]c3c2c2c1CCCC2`, the growth with SR leukemia was 71.8%; in the experiment with RPMI-8226 leukemia, 45.8%; in the experiment with OVCAR-8 ovarian, 48.4%; with OVCAR-5 ovarian, 76.1%; with OVCAR-4 ovarian it was 77.3%; in the experiment on SK-OV-3 ovarian, 25.3%. The growth in the experiment on IGROV1 ovarian is 57.9%; in the experiment on OVCAR-3 ovarian it was 57%; with HS 578T breast, -17.9% (active); in the experiment with NCI/ADR-RES ovarian, 65.2%; in the experiment on T-47D breast, 70.6%; in the experiment on BT-549 breast, 30.7%. Further, the growth with MDA-MB-435 melanoma is 84.2%; in the experiment with SW-620 colon it was 53.6%; in the experiment with MCF7 breast, 60.5%; with HCT-116 colon it was 28.8%; in the experiment on HCC-2998 colon, 86.9%; with KM12 colon, 62.3%. In the experiment with MDA-MB-468 breast, the growth was 10.5%.
On to `CC1=C(C(=O)Nc2ccccc2)C(c2cccc3ccccc23)n2c(nc3ccccc32)N1` (configuration not stated), for which the growth in the experiment with SR leukemia is 72.4%; with RPMI-8226 leukemia it was 76.9%; with OVCAR-8 ovarian, -0.819% (active); in the experiment with OVCAR-5 ovarian it was 76.3%; with OVCAR-4 ovarian it was 42.3%; in the experiment on SK-OV-3 ovarian, -2.39% (active). The growth in the experiment on IGROV1 ovarian was 68%; in the experiment with OVCAR-3 ovarian it was 38.6%; in the experiment on HS 578T breast it was -13.9% (active); in the experiment on NCI/ADR-RES ovarian it was 32.2%; with T-47D breast, 88.9%; with BT-549 breast it was -2.15% (active). The growth in the experiment on MDA-MB-435 melanoma was 74.4%; in the experiment on SW-620 colon it was 67.6%; with MCF7 breast, 38.5%; in the experiment on HCT-116 colon it was 0.0484% (active); in the experiment on HCC-2998 colon, 90.5%; with KM12 colon, 89.9%. Also, the growth with MDA-MB-468 breast was 49.9%.
Regarding `CN(C)c1nc(NCCNS(=O)(=O)c2ccc(C(=O)/C=C/c3ccc(F)cc3)cc2)nc(N2CCOCC2)n1`, the growth was -25.7% (active) with SR leukemia; -28.4% (active) with RPMI-8226 leukemia; 42.3% in the experiment with OVCAR-8 ovarian; 96% in the experiment on OVCAR-5 ovarian; 64.5% in the experiment with OVCAR-4 ovarian; 82.5% in the experiment on SK-OV-3 ovarian. The growth in the experiment on IGROV1 ovarian was -44.9% (active); in the experiment on OVCAR-3 ovarian it was 64.1%; with HS 578T breast, 73.5%; in the experiment on NCI/ADR-RES ovarian it was 49.3%; with T-47D breast it was 35.4%; with BT-549 breast, -24.8% (active). For the same molecule, the growth with MDA-MB-435 melanoma is 3.15% (active); in the experiment on SW-620 colon it was -48.6% (active); in the experiment with MCF7 breast, 17.8%; in the experiment on HCT-116 colon, -96% (active); in the experiment with HCC-2998 colon, -96.5% (active); with KM12 colon, -42.5% (active). For the same molecule, the growth in the experiment with MDA-MB-468 breast was -36.6% (active).
For `COc1ccc(/C=C/c2nc3ccccc3c(=O)n2CC(=O)Nc2ccccc2)cc1`, the growth in the experiment with SR leukemia is 54.7%; in the experiment with RPMI-8226 leukemia, 81.8%; in the experiment with OVCAR-8 ovarian, 43.6%; with OVCAR-5 ovarian it was 60.6%; in the experiment with OVCAR-4 ovarian, 0.985% (active); in the experiment on SK-OV-3 ovarian, 44.9%. Moreover, the growth is 49.9% with IGROV1 ovarian; 49.3% in the experiment with OVCAR-3 ovarian; 9.93% (active) with HS 578T breast; 36.8% with NCI/ADR-RES ovarian; -20.4% (active) with T-47D breast; 98.5% in the experiment on BT-549 breast. In addition, the growth with MDA-MB-435 melanoma is 85.2%; in the experiment on SW-620 colon it was 61.6%; with MCF7 breast, 54.9%; with HCT-116 colon, 21%; in the experiment with HCC-2998 colon, 80.2%; in the experiment with KM12 colon, 66.9%. In addition, the growth with MDA-MB-468 breast was 55.7%.
